In the supplement of paper PMC12045047:
Unmarked numbers belong to inactive results.

What follows are compounds tested on primary human airway basal cells (HBEC, luciferase-transduced) (assay: proliferation (luciferase bioluminescence) Z score relative to plate mean; higher = more proliferation / more cells, active = 1.96 or more). Conditions: donor: 1; 0.5 µM; library: ENZO Libraries; 4 days.
Method: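 Primary human bronchial epithelial (airway basal) cells from two donors, lentivirally transduced with pHIV-Luc-ZsGreen, were seeded at 2000 cells/well in 384-well plates in FAD medium with ENZO or Prestwick library compounds and cultured for 4 days. Luciferin was then added and bioluminescence was read as a measure of cell number. Relative light units were converted to Z scores against the plate, and the mean of triplicate wells is reported.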

SMILES | proliferation
O=C(NCCCCN1CCOCC1)c1cc2ccccc2o1 | -0.215
O=Nc1c(-c2c(O)[nH]c3ccccc23)[nH]c2ccccc12 [Indirubin-3'-monooxime] | -0.0926
CCCC(CCC)C(=O)NO [Valproic acid hydroxamate] | -0.292
CC(C)CC(=O)N[C@H](C(=O)N[C@H](C(=O)N[C@@H](CC(C)C)[C@@H](O)CC(=O)N[C@@H](C)C(=O)N[C@@H](CC(C)C)[C@@H](O)CC(=O)O)C(C)C)C(C)C [Pepstatin A] | 0.161
CC(C)c1cnc(NC(=O)Cc2ccccc2)s1 | 0.304
Cc1ccc(C(=O)c2cc(/C=C/C(=O)NO)n(C)c2)cc1 | -0.0732
CCCCCCCCCC(=O)N[C@@H](CCCN=C(N)N)C(=O)N[C@H](C(=O)N[C@@H](CCCCN)C(=O)N[C@@H](CCCN=C(N)N)C(=O)CCl)C(C)C | 0.21
N#C/C(=C\c1ccc(O)c(O)c1)C(=O)Nc1ccccc1 | 0.183
CC(=O)Nc1ccc(C(=O)Nc2ccccc2N)cc1 | 0.183
CC(C)C(=O)SCCCCCCC(=O)Nc1nc(-c2ccccc2)cs1 | 0.111
CC(C)C[C@H](NC(=O)[C@@H](O)[C@H](N)Cc1ccccc1)C(=O)O | -0.66
Oc1cc(O)cc(/C=C/c2ccc(O)c(O)c2)c1 [Piceatannol] | -0.115
CC(NC(=O)C(Cc1ccccc1)NC(=O)OCc1ccccc1)C(=O)CF (stereo unspecified) | -0.176
NC(=O)c1ccncc1 [Isonicotinamide] | 0.125
O=c1ncccn1[C@@H]1O[C@H](CO)[C@@H](O)[C@H]1O [Zebularine] | -0.238
CC(C)C[C@H](NC(=O)[C@H]1O[C@@H]1C(=O)O)C(=O)NCCCCN=C(N)N | -0.0103
CNC(=O)[C@H](Cc1c[nH]c2ccccc12)NC(=O)[C@@H](CC(=O)NO)CC(C)C | -0.298
CC(C)CCNC(=O)[C@H](CC(C)C)NC(=O)[C@H]1O[C@@H]1C(=O)O | -0.298
O=C[C@@H]1CCCN1C(=O)[C@@H]1CCCN1C(=O)OCc1ccccc1 [Z-Prolyl-prolinal] | -0.531
CC(C)n1cnc2c(NCc3ccccc3)nc(NCCO)nc21 [N9-isopropyl-olomoucine] | -0.31
COC(=O)C[C@H](NC(=O)[C@H](C)NC(=O)[C@@H](NC(=O)OCc1ccccc1)C(C)C)C(=O)CF | -0.208
C[S+]([O-])c1ccc(-c2nc(-c3ccc(F)cc3)c(-c3ccncc3)[nH]2)cc1 (stereo unspecified) | 0.838
CCCCCCCCCCCCC/C=C/[C@@H](O)[C@@H](N)CO [D-erythro-Sphingosine] | -0.0291

Same assay, conditions: donor: 1; 5 µM; library: ENZO Libraries; 4 days

SMILES | proliferation
O=C(NCCCCN1CCOCC1)c1cc2ccccc2o1 | -0.00355
O=Nc1c(-c2c(O)[nH]c3ccccc23)[nH]c2ccccc12 [Indirubin-3'-monooxime] | 2.48 (active)
CCCC(CCC)C(=O)NO [Valproic acid hydroxamate] | -0.132
CC(C)CC(=O)N[C@H](C(=O)N[C@H](C(=O)N[C@@H](CC(C)C)[C@@H](O)CC(=O)N[C@@H](C)C(=O)N[C@@H](CC(C)C)[C@@H](O)CC(=O)O)C(C)C)C(C)C [Pepstatin A] | 0.196
CC(C)c1cnc(NC(=O)Cc2ccccc2)s1 | 0.142
Cc1ccc(C(=O)c2cc(/C=C/C(=O)NO)n(C)c2)cc1 | -0.0538
CCCCCCCCCC(=O)N[C@@H](CCCN=C(N)N)C(=O)N[C@H](C(=O)N[C@@H](CCCCN)C(=O)N[C@@H](CCCN=C(N)N)C(=O)CCl)C(C)C | 0.0695
N#C/C(=C\c1ccc(O)c(O)c1)C(=O)Nc1ccccc1 | 0.06
CC(=O)Nc1ccc(C(=O)Nc2ccccc2N)cc1 | -0.038
CC(C)C(=O)SCCCCCCC(=O)Nc1nc(-c2ccccc2)cs1 | 0.205
CC(C)C[C@H](NC(=O)[C@@H](O)[C@H](N)Cc1ccccc1)C(=O)O | -0.519
Oc1cc(O)cc(/C=C/c2ccc(O)c(O)c2)c1 [Piceatannol] | 1.52
CC(NC(=O)C(Cc1ccccc1)NC(=O)OCc1ccccc1)C(=O)CF (stereo unspecified) | -0.114
NC(=O)c1ccncc1 [Isonicotinamide] | -0.0123
O=c1ncccn1[C@@H]1O[C@H](CO)[C@@H](O)[C@H]1O [Zebularine] | 0.0287
CC(C)C[C@H](NC(=O)[C@H]1O[C@@H]1C(=O)O)C(=O)NCCCCN=C(N)N | -0.0032
CNC(=O)[C@H](Cc1c[nH]c2ccccc12)NC(=O)[C@@H](CC(=O)NO)CC(C)C | -0.522
CC(C)CCNC(=O)[C@H](CC(C)C)NC(=O)[C@H]1O[C@@H]1C(=O)O | -0.117
O=C[C@@H]1CCCN1C(=O)[C@@H]1CCCN1C(=O)OCc1ccccc1 [Z-Prolyl-prolinal] | -0.515
CC(C)n1cnc2c(NCc3ccccc3)nc(NCCO)nc21 [N9-isopropyl-olomoucine] | -0.285
COC(=O)C[C@H](NC(=O)[C@H](C)NC(=O)[C@@H](NC(=O)OCc1ccccc1)C(C)C)C(=O)CF | -0.0506
C[S+]([O-])c1ccc(-c2nc(-c3ccc(F)cc3)c(-c3ccncc3)[nH]2)cc1 (stereo unspecified) | 0.0347
CCCCCCCCCCCCC/C=C/[C@@H](O)[C@@H](N)CO [D-erythro-Sphingosine] | 0.187
